# Source: PubChem (several laboratories)
# Only some compounds are listed: those with a hit (about 7% of all), similar ones and a draw of the others.
# GRIN3A LBD mod – modulates the human NR3A ligand-binding domain; NR3A LBD differential scanning fluorimetry, Tm shift; 0% = protein alone, 100% = glycine-bound protein; Tm shift relative to glycine control, % at 25 µM; 2.5% of 340,000 active; AID 1259313;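 active = melting temperature shift of at least 10% of the positive control shift, at one fixed dose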
# ADAM10 inh – inhibitors of human ADAM10 | AID 720582 | recombinant ADAM10, EDANS/DABCYL FRET peptide cleavage, 3 h | O14672 | 0.62% of 370,000 active | inhibition, % at 7 µM;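 active = inhibition above a per-campaign cutoff equal to the mean of compounds falling between control-based bounds plus 3 SD, cut at about 20% in these data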;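 also: 0% = DMSO wells while the 100% control is not disclosed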
# proKLK7 act – activators of human kallikrein-7 zymogen; AID 652039; activation, % at 7 µM; purified proKLK7, EDANS-DABCYL substrate fluorescence; 100% is mature enzyme control, 0% vehicle; 0.9% of 370,000 active; P49862;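 active = activation above the mean of all tested compounds plus 3 SD, computed per campaign excluding outliers beyond control limits, cut at about 13% in these data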
# Target sequence (P49862 whole entry, looked up): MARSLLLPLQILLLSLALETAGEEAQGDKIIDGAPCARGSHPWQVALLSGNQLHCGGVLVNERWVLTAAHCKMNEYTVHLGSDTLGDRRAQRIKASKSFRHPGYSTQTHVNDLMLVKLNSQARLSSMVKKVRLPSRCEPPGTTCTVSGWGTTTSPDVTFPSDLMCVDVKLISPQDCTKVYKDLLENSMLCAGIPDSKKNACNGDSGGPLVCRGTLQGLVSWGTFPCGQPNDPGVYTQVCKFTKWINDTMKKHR
# AHR activator – human AHR activation; 2.5% of 320,000 active; P35869; AHR-responsive luciferase reporter cells, luminescence; activation, % at 5 µM; in the data active = activation above about 47%;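 also: 0% = vehicle wells and 100% = reference agonist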
# ADAM17 inh – inhibitors of human ADAM17; 0.83% of 370,000 active; AID 720648; inhibition, % at 6.95 µM; P78536; recombinant ADAM17, EDANS/DABCYL FRET peptide cleavage;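 active = inhibition above the mean of compounds lying between control limits plus 3 SD, set per campaign, cut at about 8.5% in these data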;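 also: 0% = DMSO-only wells as the low control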
# rCAG binder – binds r(CAG) RNA repeats. r(CAG) RNA repeat, TO-PRO-1 dye displacement fluorescence. inhibition, % at 3 µM. 1.3% of 370,000 active;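 active = inhibition above the plate cutoff, the mean of all test compounds on that plate plus 3 SD, cut at about 35% in these data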;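 also: 0% = DMSO alone and 100% = 100 µM mitoxantrone as full dye displacement; higher means more dye released from RNA so lower well fluorescence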
# Starred values were filed as active, the others as inactive; i = inactive; nt = no result given.
SMILES,GRIN3A LBD mod,ADAM10 inh,proKLK7 act,AHR activator,ADAM17 inh,rCAG binder
C1CN(P2(N3CC3)=NP(N3CC3)(N3CC3)=NP(N3CC3)(N3CC3)=N2)CCO1 (stereo not given),nt,-15,-1,nt,-2,2
O=C1NC(=O)N(c2ccc(Cl)cc2)C(=O)/C1=C\c1ccc(Sc2nc3ccccc3[nH]2)o1,-2,2,0,10,-2,49*
O=c1c2ccccc2[se]n1-c1ccccc1,32*,12,0,0,0,5
CCOc1cc2c(cc1OCC)-n1cccc1C(c1cccc(F)c1F)NC2 (stereo not given),10*,5,0,1,0,-7
CCN1C[C@]2(COC(=O)c3ccccc3N)CC[C@H](OC)C34[C@@H]5C[C@H]6[C@H](OC)[C@@H]5[C@](O)(C[C@@H]6OC)[C@@](O)([C@H]13)[C@@H](OC)[C@@H]42,10*,-356,1,0,-142,-12
CN1CCN(c2nc(N)c(Br)c(Cl)n2)CC1,14*,-4,1,-4,0,-2
COP(=O)(OC)C(C)NC(=O)OCc1ccccc1 (stereo not given),nt,-4,nt,nt,-5,nt
Cc1cc(N(CCCl)CCCl)ccc1C=NNC(=O)Cc1cc(=O)oc2cc(O)ccc12,11*,i,-3,nt,i,20
O=c1c2ccccc2nc(N2CCCC2)n1-c1ccccc1,2,-404,5,0,-109,-1
CCCNC(=O)c1c(N)n(Cc2ccc3c(c2)OCO3)c2nc3ccccc3nc12,21*,nt,nt,0,nt,nt
COc1ccc2c(c1)CC1(CN2C)C(=O)NC(=O)N(c2ccc(F)cc2)C1=O (stereo not given),-5,-21,1,72*,-7,20
C=C1C(=O)C(C)=C2C(=O)N3Cc4[nH]c5ccccc5c4CC3(C(=O)OC)C12 (stereo not given),nt,0,1,nt,-2,15
O=C(Nc1ccc(F)cc1)c1c(O)c2c(n(Cc3ccccc3)c1=O)CCCC2,11*,-9,0,5,-4,1
C=C(C)C(Cc1c(OC)ccc(C(=O)/C=C/c2ccc(O)cc2)c1O)OO (stereo not given),24*,6,0,-1,5,10
COc1ccc2c(c1)C13CCN4CC5=CCOC6CC(=O)N2C1C6C5CC43 (stereo not given),nt,-21,-1,nt,-2,-2
O=C(N/N=C/c1c(O)n(Cc2ccc(F)cc2)c(=O)[nH]c1=O)c1ccccc1,-3,-69,0,1,-28,19
O=c1[nH]c(=O)n(Cc2ccc(F)cc2)c(O)c1C=NCc1cccnc1,-6,7,0,3,0,0
COC(=O)C(O)(c1ccc(N=Cc2ccccc2O)c(C)c1)C(F)(F)F (stereo not given),-5,8,0,1,1,1
COc1ccc(CC(=O)N2C[C@H]3C[C@@H](C2)c2cccc(=O)n2C3)cc1,1,-12,-1,0,-3,2
COC(=O)C1CC(OC(C)=O)C(=O)[C@H]2C1(C)CC[C@H]1C(=O)OC(c3ccoc3)CC12C (stereo not given in full),nt,-6,0,nt,2,3
Cc1cccc(OP(N)(=O)Oc2cccc(C)c2)c1,0,-4,0,7,-2,-1
C/C(=N\NC(=O)c1ccncc1)c1c(O)n(Cc2ccccc2)c(=O)[nH]c1=O,1,-5,-1,6,-1,12
c1ccc(CCN2CCCCC2)nc1,1,-5,0,nt,-3,1
C=CCN(CC#CCO)Cc1ccc(OC)cc1OC,nt,-1,1,nt,-2,2
CCCC(=O)N1c2ccc(Cl)cc2C(c2ccccc2)=NCC1C(=O)NC(C)(C)C (stereo not given),nt,1,0,nt,1,0
SMILES,GRIN3A LBD mod,ADAM10 inh,proKLK7 act,AHR activator,ADAM17 inh,rCAG binder
Clc1ccc(-c2nc3ccc(Cl)cn3c2CN2CCOCC2)cc1,2,-15,0,62*,-7,3
N#CCC[C@@H]1CC[C@]2(CCCN(Cc3ccccn3)C2)O1,nt,-2,0,nt,-2,-1
Cc1cc(N2CCNC[C@H]2C)ccc1N1CC[C@H](O)C1,nt,-9,1,nt,-2,4
CCOC(=O)C(O)(c1ccc(N(C)C(=O)c2ccc(Cl)c(Cl)c2)cc1)C(F)(F)F (stereo not given),-8,-2,0,24,1,-8
COc1ccc(Oc2cc(NC(=O)c3nn(C)cc3[N+](=O)[O-])cc([N+](=O)[O-])c2)cc1,15*,11,1,-4,7,25
CN1CCN(c2ccc(S(=O)(=O)C(F)(F)F)cc2[N+](=O)[O-])CC1,15*,-1,0,4,2,-6
COc1ccccc1N=Cc1c(O)n(C)c(=O)n(C)c1=O,0,-4,-1,73*,-4,-1
Cc1ccccc1NP(=O)(Oc1ccccc1F)Oc1ccccc1F,11*,5,0,0,1,-5
Clc1ccccc1Nc1ncnc(-n2cccc2)n1,6,7,-1,101*,-1,5
COc1cc2oc(=O)c(CC(=O)N3C[C@H]4C[C@@H](C3)c3cccc(=O)n3C4)c(C)c2cc1Cl,-2,i,0,nt,-137,-3
O=C1NC(=O)N(c2ccccc2)C(=O)/C1=C/C=C/c1ccco1,-2,-3,0,1,-2,12
CC/C(=N\N1CCCCCC1)c1c(O)n(-c2ccc(C)cc2)c(=O)[nH]c1=O,21*,-2,1,-3,2,2
CNC(=O)Oc1ccc(-c2cn3cc(C)ccc3n2)cc1,24*,-283,-6,-7,-79,-4
O=C(COc1ccc(Br)cc1)N1CCN(Cc2c[nH]c3ccccc23)CC1,-10,-8,0,14,-1,9
O=C(NCCN1CCC2(CC1)C(=O)NCN2c1ccccc1)c1ccc(F)cc1,nt,-11,1,nt,-6,-3
Cc1cccc(C(C)c2cnc[nH]2)c1C (stereo not given),nt,-6,0,nt,-1,2
CCN1CC2(COC(=O)c3ccccc3N)CCC(OC)C34C5CC6C(OC)CC(O)(C5C6OC)C(O)(C(OC)C23)C14 (stereo not given),1,nt,nt,0,nt,nt
CCN1CCN(C(=O)COc2cc(=O)n(CC)c3ccccc23)CC1,-2,-3,0,10,-1,-4
CCOC(=O)C(O)(c1ccc(NC(=O)c2ccc(Cl)c(Cl)c2)cc1)C(F)(F)F (stereo not given),11*,18,0,3,8,-2
NS(=O)(=O)c1ccc(N=Cc2c(O)n(C3CCCCC3)c(=O)n(C3CCCCC3)c2=O)cc1,14*,2,0,-1,1,9
Fc1ccc2nc(-c3ccc(CN4CCC(n5nnc6ccccc65)CC4)cc3)c(-c3ccccc3)nc2c1,nt,-251,-17,nt,-68,11
Fc1ccc(CNCCc2ccccc2)cc1,-2,-11,0,0,-36,1
CN1C(=O)C(c2ccc([N+](=O)[O-])cc2[N+](=O)[O-])C(=O)N(C)C1=O,10*,2,0,11,0,2
N#CC(C#N)=NNc1ccc(S(N)(=O)=O)cc1,10,9,0,0,2,67*
